Assay results as given in PMC4336329 (PLoS ONE, 2015).
Hit rate of the full screen: of about 310,000 compounds, about 14,000 (4.5%) showed an effect of 50% or more. Effects have a minus sign here. For the sample, strong results were picked, then their nearest neighbours and some compounds at random. Where a SMILES comes first, the peptide text is derived from it.

target: human ether-à-go-go-related gene (hERG) potassium channel (human, UniProt Q12809); assay: primary screen, population patch clamp on CHO cells stably expressing hERG; higher = less effect of the substance
Procedure: Briefly, Chinese hamster ovary (CHO) cells stably expressing the hERG channel were dislodged from tissue culture flasks and dispensed into PPC plates. […] During the recording, background leak currents were estimated by a 100 ms step to -80 mV from an initial holding potential of -70 mV and subtracted from the subsequent current measurement. The campaign was conducted in two phases using slight differences in recording protocol. In the first phase, the initial voltage pulse used a 100 ms step to -30 mV from a holding potential of -70 mV, a 2 s conditioning step to +25 mV, and a 2 s test step to -30 mV. During the second phase of the screen, the potential during the conditioning step was raised to +45 mV. In both phases of the campaign, a secondary voltage pulse was applied using the same parameters as the second phase initial pulse. The initial and secondary pulses were applied in the absence of compound, and upon application of 1 μM and 10 μM test concentrations. […]
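Further: peak tail current of the secondary pulse compared with the same well before compound.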

human ether-à-go-go-related gene (hERG) potassium channel, sequence (Q12809 whole entry, looked up): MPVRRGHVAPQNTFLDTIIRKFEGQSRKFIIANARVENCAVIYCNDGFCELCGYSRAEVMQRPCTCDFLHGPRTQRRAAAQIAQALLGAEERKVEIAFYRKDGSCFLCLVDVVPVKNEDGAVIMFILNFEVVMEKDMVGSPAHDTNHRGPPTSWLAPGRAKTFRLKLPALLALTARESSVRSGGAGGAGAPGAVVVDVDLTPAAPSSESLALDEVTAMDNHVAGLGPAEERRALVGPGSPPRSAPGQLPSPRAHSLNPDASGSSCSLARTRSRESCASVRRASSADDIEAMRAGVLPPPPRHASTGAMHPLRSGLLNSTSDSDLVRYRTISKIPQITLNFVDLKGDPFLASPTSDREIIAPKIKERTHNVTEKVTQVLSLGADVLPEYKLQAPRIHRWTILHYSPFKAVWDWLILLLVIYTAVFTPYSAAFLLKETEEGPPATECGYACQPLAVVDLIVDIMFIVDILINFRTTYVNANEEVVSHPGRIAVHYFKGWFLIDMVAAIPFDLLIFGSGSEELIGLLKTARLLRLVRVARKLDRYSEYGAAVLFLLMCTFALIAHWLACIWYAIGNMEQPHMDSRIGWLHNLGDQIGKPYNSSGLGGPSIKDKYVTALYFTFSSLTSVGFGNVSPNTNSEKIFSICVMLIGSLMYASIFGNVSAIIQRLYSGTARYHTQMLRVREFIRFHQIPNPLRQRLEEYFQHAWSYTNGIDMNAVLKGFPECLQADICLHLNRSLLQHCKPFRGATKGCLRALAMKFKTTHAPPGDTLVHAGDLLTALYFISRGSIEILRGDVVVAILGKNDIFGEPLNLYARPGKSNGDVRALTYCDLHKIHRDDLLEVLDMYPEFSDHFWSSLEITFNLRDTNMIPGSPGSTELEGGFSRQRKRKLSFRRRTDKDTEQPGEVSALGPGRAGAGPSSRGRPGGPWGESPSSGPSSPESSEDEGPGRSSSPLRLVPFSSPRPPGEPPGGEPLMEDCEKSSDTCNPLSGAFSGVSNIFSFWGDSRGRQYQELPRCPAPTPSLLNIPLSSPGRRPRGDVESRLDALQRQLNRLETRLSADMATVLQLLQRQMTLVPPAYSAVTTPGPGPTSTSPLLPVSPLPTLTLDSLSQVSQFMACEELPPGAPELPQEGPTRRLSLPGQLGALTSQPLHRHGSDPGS

SMILES	hERG current change (%, negative = inhibition) at 10uM [%]
COc1ccccc1CCNC(=O)C(=O)NCC1OCCN1S(=O)(=O)c1ccc([N+](=O)[O-])cc1 (stereo not drawn)	-46.7
O=C(c1cc(COc2ccc(F)cc2F)on1)N1CCOCC1	17.7
Cc1ccc2nc(SCc3ccc([N+](=O)[O-])cc3)[nH]c2c1	-65.1
CCc1ccc(C(=O)NNC(=O)CCN2CCN(Cc3ccccc3)CC2)cc1	-19.8
OC(COc1ccc2cc(Br)ccc2c1)CN1CCOCC1 (stereo not drawn)	-48.4
Cc1ccc(S(=O)(=O)NC(C)(C)CSc2nncn2N)cc1	9.75
CC(C)Cn1nc(-c2ccccc2)c2ccccc2c1=O	20.1
COc1cc2nc(N(CCN(C)C)C(=O)c3ccc4ccccc4c3)sc2cc1OC.Cl	-40.8
O=c1c2c(-c3ccccc3)csc2nc2n1CCC2	14.5
Cc1ccc(-c2ccc(=O)n(CC(=O)NCCN3CCCCC3C)n2)cc1 (stereo not drawn)	0.96
Cc1[nH][nH]c(=O)c1C(c1ccc(O)c([N+](=O)[O-])c1)c1c(C)[nH][nH]c1=O	18.8
Cn1c(=O)[nH]c(=O)c2c1nc(N1CCOCC1)n2CC(O)COc1ccccc1 (stereo not drawn)	6.81
COc1ccc(N2CC(C(=O)N[C@@H](C)C(=O)NC3CCCC3)CC2=O)cc1 (stereo partly drawn)	15.7
CN1CCN(c2ccc(S(=O)(=O)N3CCCCC3)cc2NC(=O)c2ccc(F)cc2F)CC1	-68.4
CCOc1ccc(/C(O)=C2/C(=O)C(=O)N(CCN(CC)CC)C2c2ccco2)cc1 (stereo not drawn)	-10
COc1ccc(-c2cc(C(=O)NCCCN3CCCC3=O)c3ccccc3n2)cc1	-12
CN(CC(=O)Nc1ccc(Cl)cc1)C1CCCCC1	-10
COc1ccc(NC(=O)N(CCCN(C)C)Cc2cc3cc(OC)ccc3[nH]c2=O)cc1	-38.5
COc1cccc(-c2nc(CS(=O)(=O)CC(=O)N3CCN(C)CC3)c(C)o2)c1	8.02
O=C(CSc1nc(O)c(Cc2ccccc2)c(=O)[nH]1)Nc1ccccc1	8.28
Cc1ccc(CNC(=O)CCN2C(=O)[C@@H]3Cc4ccccc4CN3C2=O)cc1	-40.5
COc1ccc(Nc2nc(N)c([N+](=O)[O-])c(N3CCN(C)CC3)n2)cc1	-26.6
O=C(COc1ccc(Cl)cc1)Nc1ccc2c(c1)nc1n2CCOC1	-34

SMILES	hERG current change (%, negative = inhibition) at 10uM [%]
Cc1cccc(C(=O)NCC(c2ccco2)N2CCc3ccccc32)c1 (stereo not drawn)	-25.6
OC(CN1CCOCC1)c1ccc(F)cc1 (stereo not drawn)	12.6
COC(=O)c1c(NC(=O)c2ccco2)sc2c1CCN(C(C)=O)C2	-2.22
COc1ccc(CC(=O)NCC2CCCN(Cc3ccccc3Cl)C2)cc1 (stereo not drawn)	4.3
Cc1cc(C)n(-c2nc3ccccc3c(=O)n2OCCOc2ccccc2)n1	-1.88
Cc1ccc(N/C=C/C(=O)c2ccco2)c(O)c1	8.63
O=C(Nc1cc(=O)[nH]c2ncnn12)c1ccccc1F	11
COc1ccccc1NS(=O)(=O)c1cc(NC(=O)C(C)(C)C)ccc1N1CCOCC1	-36.4
CCC(=O)c1ccc(OCC(O)CN2CCN(c3ccccn3)CC2)cc1 (stereo not drawn)	-34
COc1cccc(N2CCN(Cc3nc(N)nc(Nc4ccccc4OC)n3)CC2)c1	-25.6
COc1cccc(C(=O)N(C)CC2CCN(CCc3cccc(C(F)(F)F)c3)CC2)c1	-70.8
CCCN1CCC(NC(=O)C2CCCCC2C(=O)O)CC1 (stereo not drawn)	-1.65
CN1CCN(c2ccc(-c3ccnn3C(=O)Nc3ccccc3)cc2)CC1	-11.5
Cc1ccsc1C(=O)C1CCCN(Cc2cnc(N)nc2)C1 (stereo not drawn)	-4.85
COc1ccccc1NC(=O)C(C)N(C)CCOc1ccccc1 (stereo not drawn)	16.5
CCOc1cc(-c2nc3cc(C)ccn3c2NCC2CCCO2)ccc1O (stereo not drawn)	-72.2
Cc1cc2c(cc1S(=O)(=O)N1CCCC1)n(C)c(=O)c(=O)n2C	-4.62
O=C(c1ccc(Cl)c(Cl)c1)c1cc(-c2ccccn2)c(N2CCOCC2)s1	-29.1
Cc1cccc(NC(=O)CSc2ccc(-c3ccco3)nn2)c1	-59.5
CN1CCc2c(OCC(=O)NC3CCCCC3)cccc2C1=O	13.6
Cc1nn2c(Nc3ccccc3)c3c(nc2c1-c1ccccc1)CCC3	14.1
O=C(Nc1ccc(C(F)(F)F)cc1)C1CCN(c2cnccn2)CC1	-12.5
C#CCOC(=O)C[N+](C)(C)CC#Cc1ccccc1.[Cl-]	33.3

SMILES	hERG current change (%, negative = inhibition) at 10uM [%]
COc1cccc(NC(=O)CSc2nc3ccccc3c(=O)n2CCCC(=O)NCCCN2CCOCC2)c1	-59.8
Cn1c(CCN2CCCCC2)nc2cc(NS(=O)(=O)c3ccc(Cl)cc3)ccc21	-73.8
COc1ccccc1C(=O)NCCNc1nc2cc(C)cc(C)c2cc1C#N	13.3
CSc1ccc(C(=O)C2CCCN(C(=O)c3cc(C)n(C)n3)C2)cc1 (stereo not drawn)	-7.88
CCOC(=O)C1=C(OCc2ccc(Cl)cc2)C2C=C(C)C=CC2N=C1 (stereo not drawn)	-69.1
CC(=NCC1CCCO1)C1=C(O)CC(C)(C)CC1=O (stereo not drawn)	-5.04
CC(C)[C@H](NC(=O)c1ccccc1)C(=O)Nc1cccc(S(=O)(=O)N2CCOCC2)c1	-2.22
Cc1nn(CCC#N)c2c1P(=S)(N1CCCC1)OC(c1ccc(F)cc1)=N2 (stereo not drawn)	-7.21
COc1cc(CNC(=O)c2ccc3c(c2)S(=O)(=O)c2ccccc2C3=O)cc(OC)c1	-0.0926
Cc1cc(NC(=O)c2ccccc2)sc1C	5.55
Cc1ccc(-c2nnn(CC(=O)N(Cc3cccs3)C(C(=O)NC(C)(C)C)c3ccco3)n2)o1 (stereo not drawn)	14.4
O=c1c2[nH]c3ccc(F)cc3c2ncn1CCCN1CCOCC1	-31.3
COc1cc(NC(=S)NCCc2c[nH]c3ccccc23)c(OC)cc1Cl	10.1
CCOC(=O)c1c(CSc2cccs2)n(C)c2cc(Br)c(O)c(CN(C)C)c12.Cl	-68.3
CSc1ccc(/C=N/NC(=O)CN2CCN(Cc3ccc(Cl)cc3)CC2)cc1	-35.1
CCCCc1nc2ccccc2n1Cc1nnc2n1-c1ccccc1SC2	-63
O=C(CN1C(=O)COc2ccccc21)NCCN1CCC(Cc2ccccc2)CC1	-56.6
CC(=O)NC(Cc1ccccc1)C(=O)NC(Cc1ccccc1)C(=O)O (stereo not drawn) (Ac-Phe-Phe-OH; configuration not given here)	10.4
CCOC(=O)N1CCC(NC(=O)Cc2ccccc2)CC1	15.6
Cc1ccc(Cn2cc(C(=O)c3ccc(F)cc3)c(=O)c3cc4c(cc32)OCCO4)cc1	-57.1
COc1cccc(N2CCN(C(=O)CN(C)S(=O)(=O)c3ccc4c(c3)c(=O)n(C)c(=O)n4C)CC2)c1	-10.8
Cn1c(=O)[nH]c(=O)c2c1nc(N1CCOCC1)n2CCc1ccccc1	-0.713
COc1cc(CNc2cc(C)ccc2C)cc(OC)c1OC	-4.46

SMILES	hERG current change (%, negative = inhibition) at 10uM [%]
CC(C)c1ccc(NC(=O)c2ccc(NS(C)(=O)=O)cc2)cc1	3.29
Cc1cc(C)nc(/N=C(\N)Nc2cccc([N+](=O)[O-])c2)n1	-28.7
Cc1ccc(Oc2ncc(CN3CCOCC3)s2)cc1	3.3
O=C(C1CCCN1S(=O)(=O)c1cccc2nsnc12)N1CCN(c2ccccc2)CC1 (stereo not drawn)	-69.5
CCCCN(CC)CCCNC(=O)c1cn(CC)c2ccc(S(=O)(=O)N3CCc4ccccc4C3)cc2c1=O	-74.9
Cc1sc2ncnc(N/N=C/c3ccc(O)cc3)c2c1C	2.28
COC(=O)c1cscc1NC(C)=O	20.7
CCNC(=S)N1CCN(CC(=O)Nc2ccc(Br)cc2)CC1	-61.4
COc1ccccc1CCNC(=O)c1cnn2c(C(F)F)cc(C)nc12	-33.6
OC1C=CSc2nc3ccccc3n21 (stereo not drawn)	4.02
O=[N+]([O-])c1cccc(-c2ccc(C(=S)N3CCN(c4ccccc4)CC3)o2)c1	27.7
CC(=O)N(CCC1(C(C)C)CCOC(C)(C)C1)C(C)c1cccs1 (stereo not drawn)	-2.41
CCOc1ccc(N(CC(=O)Nc2ccc(OC)cc2)S(=O)(=O)c2c(C)[nH]c(=O)[nH]c2=O)cc1	1.99
N#Cc1nc(Cc2cccc3ccccc23)oc1NCCN1CCCCC1	-60.3
CCCCOc1ccc(C(=O)NCC(=O)N2CCN(Cc3ccc4c(c3)OCO4)CC2)cc1	-42.4
CC(=O)c1ccc(NC(=O)CNCc2cccs2)cc1.O=C(O)C(=O)O	-0.848
O=C(CN1CCN(c2ccc([N+](=O)[O-])cc2)CC1)Nc1ccccn1	-77.9
Cc1ccc(C)c(N(CC(=O)NN=C2CCCCCCC2)S(C)(=O)=O)c1	-5.63
COc1ccc(NC(=O)c2cc(OC)c(OC)c(OC)c2)cc1S(=O)(=O)N1CCCCC1	15.5
Cc1ccc(C(=O)N/C(=C/c2cccs2)C(=O)NCC2CCCO2)cc1 (stereo not drawn)	-9.01
CC(C)c1ccc(CN(C)C(=O)c2ccc(S(=O)(=O)NCc3ccco3)cc2)cc1	-33.7
